Experimental data published in PubChem BioAssay AID1159580 (chemical genetic matrix, 2015).
Screen size: about 5,500 compounds; about 2,000 (36%) were called active. About 18% were inconclusive and are not listed. Cut-off read from the data, not from the text of the source: active = normalized growth mostly below about 0.91 (no sharp cut-off); inconclusive = no clear call, values can overlap the other calls; inactive = mostly above about 0.92. This is one part of the list.

Test: chemical genetic growth profiling, strain panel (AID 1159580);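 note: tested at 20 µM; growth read once vehicle control cultures reached saturation at 30 °C; 1 = growth at the plate median or of vehicle wells; lower values mean less growth of the strain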
Conditions: growth OD

Measured: normalized growth

NS(=O)(=O)c1cc2c(cc1Cl)NC(CSCc1ccccc1)=NS2(=O)=O
inactive: S. cerevisiae deletion strains, locus YJR075W, strain HOC1, stronger effect = lower value 0.971 | S. cerevisiae deletion strains, locus YKL009W, strain mrt4, stronger effect = lower value 0.99 | S. cerevisiae deletion strains, locus YKL068W, stronger effect = lower value 0.988 | S. cerevisiae deletion strains, locus YKL085W, strain MDH1 (second series), stronger effect = lower value 0.998 | S. cerevisiae deletion strains, locus YKL085W, strain MDH1, stronger effect = lower value 0.998 | S. cerevisiae deletion strains, locus YKL160W, strain elf1, stronger effect = lower value 1.01 | S. cerevisiae deletion strains, locus YKL190W, strain CNB1, stronger effect = lower value 0.987 | S. cerevisiae deletion strains, locus YKR001C, strain vps1, stronger effect = lower value 0.982 | S. cerevisiae deletion strains, locus YKR026C, strain gcn3, stronger effect = lower value 1.02 | S. cerevisiae deletion strains, locus YKR091W, strain srl3, stronger effect = lower value 1.02 | S. cerevisiae deletion strains, locus YLL001W, strain dnm1, stronger effect = lower value 1.03 | S. cerevisiae deletion strains, locus YLL026W, stronger effect = lower value 1.02 | S. cerevisiae deletion strains, locus YLL041C, strain sdh2, stronger effect = lower value 1.02 | S. cerevisiae deletion strains, locus YLR027C, strain aat2, stronger effect = lower value 1.02 | S. cerevisiae deletion strains, locus YLR039C, strain RIC1, stronger effect = lower value 1.05 | S. cerevisiae deletion strains, locus YLR058C, strain SHM2, stronger effect = lower value 0.982 | S. cerevisiae deletion strains, locus YLR102C, strain apc9, stronger effect = lower value 0.986 | S. cerevisiae deletion strains, locus YLR113W, strain HOG1, stronger effect = lower value 0.97 | S. cerevisiae deletion strains, locus YLR221C, strain rsa3, stronger effect = lower value 1.02 | S. cerevisiae deletion strains, locus YLR258W, strain gsy2, stronger effect = lower value 0.994 | S. cerevisiae deletion strains, locus YLR262C, strain YPT6 (second series), stronger effect = lower value 1.05 | S. cerevisiae deletion strains, locus YLR262C, strain YPT6, stronger effect = lower value 1.04 | S. cerevisiae deletion strains, locus YLR268W, strain sec22, stronger effect = lower value 0.992 | S. cerevisiae deletion strains, locus YLR320W, strain mms22, stronger effect = lower value 0.976 | S. cerevisiae deletion strains, locus YLR330W, strain CHS5, stronger effect = lower value 0.987 | S. cerevisiae deletion strains, locus YLR342W, strain FKS1 (second series), stronger effect = lower value 1.01 | S. cerevisiae deletion strains, locus YLR342W, strain FKS1, stronger effect = lower value 1.02 | S. cerevisiae deletion strains, locus YLR357W, strain rsc2, stronger effect = lower value 1.02 | S. cerevisiae deletion strains, locus YLR370C, strain arc18, stronger effect = lower value 1.01 | S. cerevisiae deletion strains, locus YLR371W, strain rom2, stronger effect = lower value 0.974 | S. cerevisiae deletion strains, locus YLR384C, strain iki3, stronger effect = lower value 1.02 | S. cerevisiae deletion strains, locus YLR418C, strain cdc73, stronger effect = lower value 0.994 | S. cerevisiae deletion strains, locus YML016C, strain PPZ1, stronger effect = lower value 0.987 | S. cerevisiae deletion strains, locus YML032C, strain rad52, stronger effect = lower value 0.995 | S. cerevisiae deletion strains, locus YML120C, strain ndi1, stronger effect = lower value 1.04 | S. cerevisiae deletion strains, locus YML124C, strain tub3, stronger effect = lower value 0.995 | S. cerevisiae deletion strains, locus YMR058W, strain fet3, stronger effect = lower value 1.02 | S. cerevisiae deletion strains, locus YMR078C, strain ctf18, stronger effect = lower value 0.983 | S. cerevisiae deletion strains, locus YMR125W, strain sto1, stronger effect = lower value 1.01 | S. cerevisiae deletion strains, locus YMR129W, stronger effect = lower value 1.03 | S. cerevisiae deletion strains, locus YMR205C, strain PFK2, stronger effect = lower value 1.02 | S. cerevisiae deletion strains, locus YMR223W, strain ubp8, stronger effect = lower value 0.985 | S. cerevisiae deletion strains, locus YMR231W, strain pep5, stronger effect = lower value 1.01 | S. cerevisiae deletion strains, locus YMR263W, strain SAP30, stronger effect = lower value 0.977 | S. cerevisiae deletion strains, locus YMR307W, strain GAS1, stronger effect = lower value 0.971 | S. cerevisiae deletion strains, locus YNL067W, strain RPL9B, stronger effect = lower value 0.959 | S. cerevisiae deletion strains, locus YNL071W, strain lat1, stronger effect = lower value 0.978 | S. cerevisiae deletion strains, locus YNL153C, strain GIM3, stronger effect = lower value 0.966 | S. cerevisiae deletion strains, locus YNL183C, strain NPR1, stronger effect = lower value 0.909 | S. cerevisiae deletion strains, locus YNL209W, strain ssb2, stronger effect = lower value 1 | S. cerevisiae deletion strains, locus YNL233W, strain BNI4, stronger effect = lower value 0.958 | S. cerevisiae deletion strains, locus YNL248C, strain rpa49, stronger effect = lower value 1 | S. cerevisiae deletion strains, locus YNL250W, strain rad50, stronger effect = lower value 0.978 | S. cerevisiae deletion strains, locus YNL271C, strain bni1, stronger effect = lower value 0.998 | S. cerevisiae deletion strains, locus YNL298W, strain CLA4, stronger effect = lower value 0.982 | S. cerevisiae deletion strains, locus YNL307C, strain MCK1, stronger effect = lower value 0.983 | S. cerevisiae deletion strains, locus YNL322C, strain KRE1 (second series), stronger effect = lower value 1.02 | S. cerevisiae deletion strains, locus YNL322C, strain KRE1, stronger effect = lower value 0.994 | S. cerevisiae deletion strains, locus YNR049C, strain mso1, stronger effect = lower value 1.02 | S. cerevisiae deletion strains, locus YNR052C, strain pop2, stronger effect = lower value 0.981 | S. cerevisiae deletion strains, locus YOL012C, strain htz1 0.861 | S. cerevisiae deletion strains, locus YOL147C, strain pex11, stronger effect = lower value 0.985 | S. cerevisiae deletion strains, locus YOR001W, strain rrp6, stronger effect = lower value 1.04 | S. cerevisiae deletion strains, locus YOR061W, strain CKA2, stronger effect = lower value 1 | S. cerevisiae deletion strains, locus YOR069W, strain VPS5, stronger effect = lower value 0.987 | S. cerevisiae deletion strains, locus YOR070C, strain gyp1, stronger effect = lower value 1 | S. cerevisiae deletion strains, locus YOR080W, strain dia2, stronger effect = lower value 1.03 | S. cerevisiae deletion strains, locus YOR083W, strain WHI5, stronger effect = lower value 1.05 | S. cerevisiae deletion strains, locus YOR106W, strain vam3, stronger effect = lower value 1.03 | S. cerevisiae deletion strains, locus YOR136W, strain idh2, stronger effect = lower value 0.979 | S. cerevisiae deletion strains, locus YOR144C, strain elg1, stronger effect = lower value 0.987 | S. cerevisiae deletion strains, locus YOR184W, strain ser1, stronger effect = lower value 0.985 | S. cerevisiae deletion strains, locus YOR231W, strain MKK1, stronger effect = lower value 0.959 | S. cerevisiae deletion strains, locus YOR265W, strain rbl2, stronger effect = lower value 1.01 | S. cerevisiae deletion strains, locus YOR270C, strain vph1, stronger effect = lower value 1.05 | S. cerevisiae deletion strains, locus YOR290C, strain snf2, stronger effect = lower value 1.01 | S. cerevisiae deletion strains, locus YOR316C, strain cot1, stronger effect = lower value 0.973 | S. cerevisiae deletion strains, locus YPL051W, strain arl3, stronger effect = lower value 1.02 | S. cerevisiae deletion strains, locus YPL078C, strain atp4, stronger effect = lower value 1.06 | S. cerevisiae deletion strains, locus YPL106C, strain sse1, stronger effect = lower value 0.973 | S. cerevisiae deletion strains, locus YPL240C, strain hsp82, stronger effect = lower value 1.01 | S. cerevisiae deletion strains, locus YPL256C, strain CLN2, stronger effect = lower value 0.935 | S. cerevisiae deletion strains, locus YPR119W, strain clb2, stronger effect = lower value 0.98 | S. cerevisiae deletion strains, locus YPR141C, strain kar3, stronger effect = lower value 0.973 | S. cerevisiae deletion strains, locus YPR163C, strain tif3, stronger effect = lower value 0.982 | S. cerevisiae deletion strains, locus YPR167C, strain met16, stronger effect = lower value 0.989 | S. cerevisiae deletion strains, strain wtn01, stronger effect = lower value 0.967 | S. cerevisiae strains, strain wild type, stronger effect = lower value 0.992
